{
  "source": "paper PMC4336329",
  "about": "(PLoS ONE, 2015)",
  "note": "Among all 310,000 compounds or so, about 14,000 (4.5%) showed an effect of 50% or more. The effect is printed as a negative number. For the sample, strong results were picked, then their nearest neighbours and some compounds at random.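 Further: peak tail current of the secondary pulse compared with the same well before compound.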",
  "data": [
    {"target": "human ether-à-go-go-related gene (hERG) potassium channel (human, UniProt Q12809)", "sequence (Q12809 whole entry, looked up)": "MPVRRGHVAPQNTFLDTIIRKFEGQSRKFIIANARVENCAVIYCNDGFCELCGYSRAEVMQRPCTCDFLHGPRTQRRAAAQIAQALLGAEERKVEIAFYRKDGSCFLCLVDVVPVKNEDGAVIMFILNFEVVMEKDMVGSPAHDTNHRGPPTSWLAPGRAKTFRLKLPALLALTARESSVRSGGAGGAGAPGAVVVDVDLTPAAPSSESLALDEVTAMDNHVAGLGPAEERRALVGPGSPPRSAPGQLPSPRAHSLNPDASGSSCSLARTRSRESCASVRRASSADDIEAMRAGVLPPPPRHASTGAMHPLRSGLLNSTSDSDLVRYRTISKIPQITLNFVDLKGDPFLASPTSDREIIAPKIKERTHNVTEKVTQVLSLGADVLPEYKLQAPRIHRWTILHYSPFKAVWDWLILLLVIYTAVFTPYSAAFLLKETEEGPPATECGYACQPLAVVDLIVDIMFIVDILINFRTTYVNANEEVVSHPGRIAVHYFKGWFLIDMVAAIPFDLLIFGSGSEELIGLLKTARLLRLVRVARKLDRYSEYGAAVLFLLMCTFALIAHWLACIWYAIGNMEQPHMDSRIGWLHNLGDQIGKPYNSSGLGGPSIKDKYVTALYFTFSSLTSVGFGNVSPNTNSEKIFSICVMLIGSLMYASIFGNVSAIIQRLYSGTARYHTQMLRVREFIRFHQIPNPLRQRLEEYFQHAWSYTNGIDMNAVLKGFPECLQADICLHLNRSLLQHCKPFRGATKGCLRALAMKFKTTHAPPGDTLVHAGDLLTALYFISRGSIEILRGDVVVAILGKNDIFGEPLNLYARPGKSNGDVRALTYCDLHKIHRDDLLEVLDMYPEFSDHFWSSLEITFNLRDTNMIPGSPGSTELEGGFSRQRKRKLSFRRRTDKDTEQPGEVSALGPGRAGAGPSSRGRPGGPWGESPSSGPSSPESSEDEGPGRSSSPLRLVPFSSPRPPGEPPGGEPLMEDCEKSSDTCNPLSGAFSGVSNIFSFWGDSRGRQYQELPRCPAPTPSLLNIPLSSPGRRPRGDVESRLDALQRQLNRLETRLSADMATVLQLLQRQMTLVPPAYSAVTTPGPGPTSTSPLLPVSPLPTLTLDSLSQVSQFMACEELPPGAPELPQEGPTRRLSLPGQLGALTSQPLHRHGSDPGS", "assay": "primary screen, population patch clamp on CHO cells stably expressing hERG; higher = less effect of the substance", "units": {"hERG current change (%, negative = inhibition) at 10uM": "%"}, "values": [
      {"smiles": "CCCc1cc(Nc2cccc(OC)c2)n2ncnc2n1", "hERG current change (%, negative = inhibition) at 10uM": -28.5},
      {"smiles": "O=C(COc1cccc(-n2cnnn2)c1)Nc1ccc([N+](=O)[O-])cc1", "hERG current change (%, negative = inhibition) at 10uM": -43.6},
      {"smiles": "COc1ccccc1NC(=O)c1ccccc1NS(C)(=O)=O", "hERG current change (%, negative = inhibition) at 10uM": -1.12},
      {"smiles": "CC1CCc2c(sc3nc(C4CC4)nc(N4CCN(C(=O)c5ccco5)CC4)c23)C1", "note": "(stereo not shown)", "hERG current change (%, negative = inhibition) at 10uM": -19.2},
      {"smiles": "O=C(Nc1ccccc1N1CCOCC1)c1cccc([N+](=O)[O-])c1", "hERG current change (%, negative = inhibition) at 10uM": -17.7},
      {"smiles": "CCOC(=O)c1c(-c2ccccc2)csc1NC(=O)CCN1CCOCC1.O=C(O)C(=O)O", "hERG current change (%, negative = inhibition) at 10uM": -33.2},
      {"smiles": "COc1ccc(-n2c(SCC(N)=O)nc3sc4c(c3c2=O)CCC4)cc1", "hERG current change (%, negative = inhibition) at 10uM": -16.9},
      {"smiles": "Cc1cc(N2CCN(c3cccc(C(F)(F)F)c3)CC2)n2nc(C)nc2n1", "hERG current change (%, negative = inhibition) at 10uM": -61.9},
      {"smiles": "O=C(Nc1ccc(S(=O)(=O)N2CCCC2)cc1)c1ccc2c(=O)n3c(nc2c1)CCCCC3", "hERG current change (%, negative = inhibition) at 10uM": 9.23},
      {"smiles": "CCc1ccc(N/C(=N/c2nc(C)cc(C)n2)NC(C)=O)cc1", "hERG current change (%, negative = inhibition) at 10uM": -67},
      {"smiles": "O=C(NCc1ccco1)/C(=C/c1cccnc1)NC(=O)c1cccc(Br)c1", "hERG current change (%, negative = inhibition) at 10uM": -59.6},
      {"smiles": "O=C(CCC1CCCC1)Nc1ccon1", "hERG current change (%, negative = inhibition) at 10uM": 12.2},
      {"smiles": "O=C(O)CSc1cc(C(=O)c2ccccc2O)cn2c(=O)c3c(-c4ccccc4)csc3nc12", "hERG current change (%, negative = inhibition) at 10uM": -1.71},
      {"smiles": "CC(NCc1ccc(S(N)(=O)=O)cc1)C(=O)Nc1cccc(Cl)c1", "note": "(stereo not shown)", "hERG current change (%, negative = inhibition) at 10uM": -8.15},
      {"smiles": "Cc1cccc(COc2ccc(/C=N/NC(=O)c3nnn(-c4nonc4N)c3C)cc2)c1", "hERG current change (%, negative = inhibition) at 10uM": 15.3},
      {"smiles": "CC1=C(C(=O)OCCBr)C(c2cccc3ccccc23)NC(=O)N1", "note": "(stereo not shown)", "hERG current change (%, negative = inhibition) at 10uM": 17.5},
      {"smiles": "CN(C)c1ccc(NC(=O)CN2CCN(CC(=O)Nc3ccc(F)cc3)CC2)cc1", "hERG current change (%, negative = inhibition) at 10uM": -77.1},
      {"smiles": "CCCN1C=CC(=CC=C(C#N)C#N)C=C1", "hERG current change (%, negative = inhibition) at 10uM": -3.42},
      {"smiles": "Cc1ccc(S(=O)(=O)N2CCC(n3nnc4cc(C)ccc43)CC2)cc1", "hERG current change (%, negative = inhibition) at 10uM": -28.9},
      {"smiles": "COc1ccc(NC(=O)C2C3C=CC4(O3)C2C(=O)N(CCN2CCCCC2)C4C(=O)NC2CCCCC2)cc1", "note": "(stereo not shown)", "hERG current change (%, negative = inhibition) at 10uM": 9.9},
      {"smiles": "CC(c1ccccc1)n1c(-c2ccccc2F)n[nH]c1=S", "note": "(stereo not shown)", "hERG current change (%, negative = inhibition) at 10uM": -11.9},
      {"smiles": "Cc1ccc(C(=O)N/C(=C/c2cccnc2)C(=O)NCc2ccco2)cc1", "hERG current change (%, negative = inhibition) at 10uM": -41.7},
      {"smiles": "CCN(CC)S(=O)(=O)c1ccc(-c2nnc(SCC(N)=O)n2CC)cc1", "hERG current change (%, negative = inhibition) at 10uM": 35.8},
      {"smiles": "CCCCS(=O)(=O)Nc1ccc(C(=O)NCC2CCCO2)cc1", "note": "(stereo not shown)", "hERG current change (%, negative = inhibition) at 10uM": -4.69},
      {"smiles": "O=c1[nH]c(N2CCN(Cc3ccccc3)CC2)nc2c1CCC2", "hERG current change (%, negative = inhibition) at 10uM": 18.9},
      {"smiles": "Cc1cc(C)c(CN2CCC(N3CCC(C(=O)NCC4CCCO4)CC3)CC2)cc1C", "note": "(stereo not shown)", "hERG current change (%, negative = inhibition) at 10uM": -24.4},
      {"smiles": "COc1ccc(C(=O)NCCCSc2ccccc2)cc1F", "hERG current change (%, negative = inhibition) at 10uM": 8.32},
      {"smiles": "COc1ccc(NC(=O)c2c(NC(=O)CCC(=O)O)sc(-c3ccccc3)c2C)cc1", "hERG current change (%, negative = inhibition) at 10uM": 5.27},
      {"smiles": "Cc1cccc(C)c1NC(=O)CN(C)C(=O)c1cc(S(=O)(=O)N2CCOCC2)ccc1N1CCCC1", "hERG current change (%, negative = inhibition) at 10uM": -3.99},
      {"smiles": "O=C(O)c1nccnc1C(=O)Nc1ccc(Cl)cn1", "hERG current change (%, negative = inhibition) at 10uM": 17.6},
      {"smiles": "Cc1nn(C)cc1CN1CCC(CO)(CCOc2ccccc2)CC1", "hERG current change (%, negative = inhibition) at 10uM": -22.6},
      {"smiles": "COC1CCCN(Cc2c(C(=O)N3CCc4ccccc4C3)nc3ccc(Cl)cn23)C1", "note": "(stereo not shown)", "hERG current change (%, negative = inhibition) at 10uM": -35.9},
      {"smiles": "O=C(CSc1nc2ccccc2c(=O)n1-c1ccccc1)NCc1ccco1", "hERG current change (%, negative = inhibition) at 10uM": -15.1},
      {"smiles": "Cc1ccc(S(=O)(=O)N2CCN(C3CC(=O)N(CCc4ccccc4)C3=O)CC2)cc1C", "note": "(stereo not shown)", "hERG current change (%, negative = inhibition) at 10uM": -27.7},
      {"smiles": "O=C(N/N=C\\c1cn[nH]c1-c1ccccc1)c1ccc([N+](=O)[O-])cc1", "hERG current change (%, negative = inhibition) at 10uM": -64.9},
      {"smiles": "NC(=O)c1ccccc1NC(=O)CN1CCOCC1", "hERG current change (%, negative = inhibition) at 10uM": 7.22},
      {"smiles": "COCCCNC(=O)c1sc2ncnc(N3CCc4ccccc4C3)c2c1C", "hERG current change (%, negative = inhibition) at 10uM": -23.9},
      {"smiles": "CCN(CC)CCCNC(=O)c1cn(-c2cccc(OC)c2)c(=O)c2ccccc12", "hERG current change (%, negative = inhibition) at 10uM": -68.5},
      {"smiles": "Cc1noc(/C=C/c2cccs2)c1S(=O)(=O)N1CCC(C(=O)NCCCN2CCCC(C)C2)CC1", "note": "(stereo not shown)", "hERG current change (%, negative = inhibition) at 10uM": -44.5},
      {"smiles": "COc1ccc(CNC(=O)CCn2ccc3cc(S(=O)(=O)N4CCCC4)ccc32)cc1", "hERG current change (%, negative = inhibition) at 10uM": -12.4},
      {"smiles": "CCOC(=O)C1CCN(Cc2cccc(Oc3ccc(Cl)cc3)c2)CC1", "hERG current change (%, negative = inhibition) at 10uM": 3.3},
      {"smiles": "Cc1cccc(CC2CC(=O)N(c3ccc([N+](=O)[O-])cc3)C2=O)c1", "note": "(stereo not shown)", "hERG current change (%, negative = inhibition) at 10uM": -53.3},
      {"smiles": "O=C1CCC(C(=O)OCC(=O)N2N=C3/C(=C/c4ccccc4)CCCC3C2c2ccccc2)N1", "note": "(stereo not shown)", "hERG current change (%, negative = inhibition) at 10uM": -70.3}
    ]}
  ]
}
